31 compounds from PubChem BioAssay (EPA / NIEHS) can be followed below.

Test [1] is described as follows: ATG_TAL_CIS: Attagene CIS-FACTORIAL HepG2 Assay for human TAL Basal Promoter (AID 2282966).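 Also: background control endpoint measuring basal TAL promoter reporter mRNA not a specific factor.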 The following applies: HepG2 Attagene cis-factorial TAL promoter reporter; actives raise or lower the signal. A digest of the protocol:
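After 24 hours of chemical exposure, transfected HepG2 cells yielded RNA that was converted to 6-FAM-labelled, HpaI-digested reporter fragments for capillary electrophoresis. Values derive from bidirectional fitting against DMSO controls.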

A short description of test [2]: ATG_VDRE_CIS: Attagene CIS-FACTORIAL HepG2 Assay for human Vitamin D Receptor Element (VDRE) (AID 2282968). To be noted: HepG2 VDRE cis-reporter transcription, actives raise or lower the signal. Summed up:
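Transient MRTU transfection of HepG2, 24 h compound exposure. Readout: reporter transcripts via RT-PCR and capillary electrophoresis, fluorescence. Bidirectional fit vs DMSO.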

Test [3] deals with Estrogen receptor (Homo sapiens) (UniProt P03372). Kind of test: ATG_ERa_TRANS: Attagene TRANS-FACTORIAL HepG2 Assay for human Estrogen Receptor alpha (ERa) (AID 2282970; active = hit-call score of the fitted dose curve at least 0.9, where 1 is the maximum). To be noted: HepG2 Attagene TRANS ERa GAL4 reporter, mRNA. Summed up:
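Liver-derived HepG2 cells expressing chimeric nuclear receptor-Gal4 proteins from transient transfection were exposed for 24 hours. Gain of reporter mRNA signal versus DMSO, read by capillary electrophoresis of FAM-labelled PCR products, was recorded.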

Test [4] concerns the target X-box-binding protein 1 (Homo sapiens) (UniProt P17861). Briefly: ATG_Xbp1_CIS: Attagene CIS-FACTORIAL HepG2 Assay for human X-box Binding Protein 1 (XBP1) (AID 2282972). To be noted: HepG2 XBP1 cis-element reporter, Attagene multiplex; actives raise or lower the signal. Summed up:
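Reporter transcripts were quantified by RT-PCR with fluorescent primer extension and capillary electrophoresis after 24 h chemical exposure. Cells: transiently transfected HepG2 carrying cis-regulated reporter constructs; data fitted bidirectionally relative to DMSO.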

Test [5] is described as follows: ATG_GAL4_TRANS: Attagene TRANS-FACTORIAL HepG2 Assay for GAL4 (Internal Marker) (AID 2282976; active = hit-call score of the fitted dose curve at least 0.9, where 1 is the maximum). To be noted: HepG2 Attagene TRANS GAL4 internal marker reporter. A digest of the protocol:
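First, HepG2 cells were transfected with reporter units under GAL4-UAS control. Next, they were treated with chemical for 24 h. Finally, RNA was reverse-transcribed, PCR-amplified, FAM-labelled and resolved by capillary electrophoresis, with induction scored against DMSO.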

Test [6] addresses Nuclear receptor subfamily 1 group I member 3 (Homo sapiens) (UniProt Q14994). Briefly: ATG_CAR_TRANS: Attagene TRANS-FACTORIAL HepG2 Assay for human Constitutive Androstane Receptor (CAR) (AID 2282969; active = hit-call score of the fitted dose curve at least 0.9, where 1 is the maximum;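 also: activators raise reporter mRNA above DMSO so AC50 marks induction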). The following applies: HepG2 Attagene TRANS-FACTORIAL CAR reporter. A digest of the protocol: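 Transiently transfected HepG2, multiplex TRANS reporters (CAR-Gal4 chimera driving GAL4-UAS reporter). 24 h dosing. Readout: reporter transcript by RT-PCR + capillary electrophoresis, fluorescence intensity; positive direction vs DMSO.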

The nature of test [7]: ATG_M_19_TRANS: Attagene TRANS-FACTORIAL HepG2 Assay for M19 Transcription Factor (Internal Marker) (AID 2282974; active = hit-call score of the fitted dose curve at least 0.9, where 1 is the maximum). The following applies: HepG2 Attagene TRANS-FACTORIAL M19 internal marker reporter. A digest of the protocol:
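Reporter mRNA induction was measured in transfected HepG2 cells 24 h after dosing. Endpoint fitted upward relative to DMSO and serves as a background control within the multiplexed TRANS panel.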

Test [8] in a line: ATG_TGFb_CIS: Attagene CIS-FACTORIAL HepG2 Assay for human Transforming Growth Factor (TGF) (AID 2282967). The following applies: HepG2 Attagene CIS TGFb reporter, mRNA transcription; actives raise or lower the signal. Summed up: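 Cells were dosed for 24 hours, after which total RNA was reverse-transcribed and reporter sequences amplified, labeled and sized by capillary electrophoresis. Activity was fitted in both directions against DMSO.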

For test [9], the target named is Steroid hormone receptor ERR1 (Homo sapiens) (UniProt P11474). Briefly: ATG_ERRa_TRANS: Attagene TRANS-FACTORIAL HepG2 Assay for human Estrogen-Related Receptor alpha (ERRa) (AID 2282971; active = hit-call score of the fitted dose curve at least 0.9, where 1 is the maximum). The following applies: HepG2 Attagene TRANS reporter, ERRa transactivation. A digest of the protocol: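 Reporter transcript induction was quantified by RT-PCR and capillary electrophoresis of FAM-labelled, HpaI-cut products after 24 h treatment of HepG2 cells carrying transiently transfected GAL4-UAS reporter units and an exogenous ERRa-Gal4 fusion; activity scored as increase over DMSO.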
Steroid hormone receptor ERR1 (Homo sapiens), sequence (P11474 whole entry, looked up, the tested form may be a part): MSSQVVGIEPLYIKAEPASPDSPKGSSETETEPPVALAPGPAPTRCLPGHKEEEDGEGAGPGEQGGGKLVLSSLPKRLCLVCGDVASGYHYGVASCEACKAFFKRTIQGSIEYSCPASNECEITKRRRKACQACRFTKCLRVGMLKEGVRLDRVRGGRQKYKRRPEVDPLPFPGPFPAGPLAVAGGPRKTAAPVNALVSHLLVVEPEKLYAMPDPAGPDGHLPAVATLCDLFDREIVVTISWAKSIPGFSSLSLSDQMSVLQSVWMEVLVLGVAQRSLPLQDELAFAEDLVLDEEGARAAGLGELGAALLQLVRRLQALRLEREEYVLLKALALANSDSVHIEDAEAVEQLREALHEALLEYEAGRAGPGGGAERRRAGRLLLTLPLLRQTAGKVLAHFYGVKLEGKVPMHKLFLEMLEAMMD

The target of test [10] is Estrogen-related receptor gamma (Homo sapiens) (UniProt P62508). Briefly: ATG_ERRg_TRANS: Attagene TRANS-FACTORIAL HepG2 Assay for human Estrogen-Related Receptor gamma (ERRg) (AID 2282977; active = hit-call score of the fitted dose curve at least 0.9, where 1 is the maximum;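 also: hits increase reporter signal over DMSO so potencies reflect activators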). The following applies: HepG2 Attagene TRANS reporter, ERRg transactivation. Summed up: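 Readout: fluorescent reporter-mRNA fragments resolved by capillary electrophoresis after RT-PCR and HpaI cut. Cells: transiently transfected HepG2 carrying GAL4-UAS reporters driven by exogenous NR-Gal4 chimeras, dosed 24 h. Activity fitted upward relative to DMSO baseline.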
Estrogen-related receptor gamma (Homo sapiens), sequence (P62508 whole entry, looked up, the tested form may be a part): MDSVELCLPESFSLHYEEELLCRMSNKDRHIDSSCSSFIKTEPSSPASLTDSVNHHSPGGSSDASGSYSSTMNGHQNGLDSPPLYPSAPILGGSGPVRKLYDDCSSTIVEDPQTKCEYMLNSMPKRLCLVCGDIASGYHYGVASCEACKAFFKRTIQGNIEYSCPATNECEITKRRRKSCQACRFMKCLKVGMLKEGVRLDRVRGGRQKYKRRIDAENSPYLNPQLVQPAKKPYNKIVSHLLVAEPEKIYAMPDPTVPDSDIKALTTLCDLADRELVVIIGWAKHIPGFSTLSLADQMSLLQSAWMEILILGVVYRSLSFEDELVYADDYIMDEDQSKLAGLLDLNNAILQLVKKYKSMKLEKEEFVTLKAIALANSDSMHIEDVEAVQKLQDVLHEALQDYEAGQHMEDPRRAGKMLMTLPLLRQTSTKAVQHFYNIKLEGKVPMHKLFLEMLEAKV

Inconclusive results are not listed. Active and inactive are the calls of the source. The calls were made as follows, unless noted: active = hit-call score of the fitted dose curve at least 0.9, where 1 is the maximum; inactive = score below 0.9.

Nuclear receptor subfamily 1 group I member 3 (Homo sapiens), sequence (Q14994 whole entry, looked up, the tested form may be a part): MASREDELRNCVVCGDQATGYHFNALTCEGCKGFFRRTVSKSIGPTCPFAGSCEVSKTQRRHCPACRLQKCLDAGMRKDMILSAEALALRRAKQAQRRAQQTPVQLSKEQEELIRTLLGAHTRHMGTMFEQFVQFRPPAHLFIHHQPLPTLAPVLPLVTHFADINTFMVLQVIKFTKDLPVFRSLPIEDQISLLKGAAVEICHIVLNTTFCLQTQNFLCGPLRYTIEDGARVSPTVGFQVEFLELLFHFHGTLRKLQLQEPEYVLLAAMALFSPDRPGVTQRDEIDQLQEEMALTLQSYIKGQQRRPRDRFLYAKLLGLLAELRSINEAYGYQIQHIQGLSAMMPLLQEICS
X-box-binding protein 1 (Homo sapiens), sequence (P17861 whole entry, looked up): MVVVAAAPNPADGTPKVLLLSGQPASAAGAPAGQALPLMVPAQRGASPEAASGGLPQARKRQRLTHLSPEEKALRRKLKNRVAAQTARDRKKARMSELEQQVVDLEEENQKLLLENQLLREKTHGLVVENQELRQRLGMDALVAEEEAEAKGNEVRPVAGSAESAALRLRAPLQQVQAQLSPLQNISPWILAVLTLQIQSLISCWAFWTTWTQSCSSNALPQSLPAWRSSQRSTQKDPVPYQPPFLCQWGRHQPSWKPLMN
Estrogen receptor (Homo sapiens), sequence (P03372 whole entry, looked up, the tested form may be a part): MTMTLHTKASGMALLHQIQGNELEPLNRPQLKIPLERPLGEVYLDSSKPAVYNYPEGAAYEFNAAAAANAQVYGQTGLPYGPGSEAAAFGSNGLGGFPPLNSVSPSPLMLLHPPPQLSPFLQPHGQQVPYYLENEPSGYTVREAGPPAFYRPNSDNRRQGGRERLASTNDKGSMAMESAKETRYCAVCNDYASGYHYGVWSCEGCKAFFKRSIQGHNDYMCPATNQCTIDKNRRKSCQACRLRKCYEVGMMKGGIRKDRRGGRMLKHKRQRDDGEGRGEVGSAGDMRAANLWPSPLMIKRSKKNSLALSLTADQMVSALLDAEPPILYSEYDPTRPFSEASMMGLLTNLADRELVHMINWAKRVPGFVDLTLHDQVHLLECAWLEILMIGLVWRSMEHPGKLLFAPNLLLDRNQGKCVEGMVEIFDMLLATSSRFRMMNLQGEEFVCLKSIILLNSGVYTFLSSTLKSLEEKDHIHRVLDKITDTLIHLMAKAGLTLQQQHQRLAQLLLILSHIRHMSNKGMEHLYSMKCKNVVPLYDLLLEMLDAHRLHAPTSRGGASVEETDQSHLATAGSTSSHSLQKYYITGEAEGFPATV

Turning to `O=C(OCc1ccccc1)C(=O)OCc1ccccc1`, the compound was classed as inactive in test [1], in test [2], in test [3], in test [4] and in [5].

As for `CCCCCCCCCCCCCCCCCC(=O)OCC(CC)CCCC` (stereo not drawn), the outcome in test [1], in test [2], in test [6], in test [4], in test [7] and in test [5] was inactive.

As to `C=C(C)[C@@H]1CC[C@@H](C)C[C@@H]1O`, the call in test [1], in [8], in test [4] and in test [5] was inactive.

Turning to `CCCCCOC(=O)CCC`, the compound was classed as inactive in [1], in test [6], in [9], in test [4], in test [7] and in test [5]. In addition, in [10], the compound was classed as inactive.

Regarding `N#Cc1ccc(CC(=NNC(=O)Nc2ccc(OC(F)(F)F)cc2)c2cccc(C(F)(F)F)c2)cc1`, the compound was called inactive in test [1], in test [2], in test [6], in [4], in [7] and in test [5].

On to `CCCCCCCCCCCCN`, for which the compound was called inactive in [1], in [6], in test [4], in test [7] and in [5].

A word on the AC50: it is the concentration giving half of the maximal activity seen. As for `COc1ccc(Nc2ccccc2)c(C)c1`, the call in test [1], in test [9], in test [4] and in [10] was inactive. Moreover, in [3], the AC50 is 7.87 µM (active).

As to `CCCCCCCCCC=O`, the result in [1], in test [2], in test [3] and in test [4] was inactive.

As to `COc1cccc(OC)c1`, the compound was classed as inactive in test [1], in test [2], in [6], in [4], in [7] and in test [5].

Turning to `C=CC(=O)OCC(O)COc1ccccc1` (stereo not drawn), the compound was called inactive in test [1] and in test [6]. Moreover, the figures for the AC50 in test [2] and in test [4] were 26.2 µM (active) and 24.3 µM (active), respectively.

For `CCCCO`, the outcome in [1], in test [2], in test [4], in test [7] and in [5] was inactive.

Consider `COC(C(=O)O)c1ccccc1` (stereo not drawn), for which the call in [1], in test [2], in [4] and in test [5] was inactive.

`CO[Si](CCCn1c(=O)n(CCC[Si](OC)(OC)OC)c(=O)n(CCC[Si](OC)(OC)OC)c1=O)(OC)OC`: the compound was classed as inactive in test [1], in test [2], in test [6], in test [4], in [7] and in test [5].

Take `CCCCCCCCCCCCN(CCCCCCCCCCCC)CCCCCCCCCCCC`: the call in test [1], in test [2], in test [6], in [4] and in test [7] was inactive.

Consider `CCCCCCCCCCCCCC(=O)O`, for which the outcome in test [1], in test [2], in test [4], in [5] and in [10] was inactive.

For `CCCCCCCCCCCCOCCO`, the result in test [1], in test [8] and in test [5] was inactive. Further, the AC50 in [4] is 55.5 µM (active).

`CC[C@]12CCCN3CCc4c(n(c5ccccc45)[C@@](O)(C(=O)OC)C1)[C@@H]32`: the outcome in test [1], in test [2], in test [9], in test [4], in test [5] and in [10] was inactive.

`CC(C)(N)CO`: the result in test [1], in [2], in test [3], in test [9], in [4] and in [10] was inactive.

Consider `CC(C)(C)C(=O)c1ccccc1`, for which the compound was classed as inactive in test [1], in test [2], in [3] and in test [4].

With `CC(=O)Nc1ccccc1O`, the outcome in test [1], in [2], in test [6], in test [4] and in test [5] was inactive.

For the compound `Cc1cccc(C)c1C`, the outcome in test [1], in test [2], in test [6] and in test [4] was inactive.

With `CC1(C)CCC(C)(C)c2cc(C(=O)Nc3ccc(C(=O)O)cc3)ccc21`, the compound was classed as inactive in [8] and in [4]. Moreover, the AC50 in test [2] is 27.8 µM (active).

In the case of `CC(C)c1ccc(C(C)C)cc1`, in test [8], the concentration at half-maximal activity (AC50) is 171 µM (active). Also, the compound was called inactive in test [2], in test [6], in test [3], in test [4] and in test [7].

Regarding `CCCCCCCCCCCCCOS(=O)(=O)O`, the result in test [8], in test [2], in [4] and in [5] was inactive.

Consider `CC1=CCC(O)(C(C)C)CC1` (stereo not drawn), for which the compound was classed as inactive in test [2], in test [6], in test [3], in test [4], in [7] and in test [5].

For the compound `O=C[C@H](O)[C@H](O)[C@H](O)CO`, the compound was classed as inactive in [8], in test [6], in test [4] and in [5].

As to `CN(C)CCOCCN(C)C`, the compound was called inactive in [2], in [6], in test [4], in [7] and in test [10].

Regarding `CC(=O)c1c(C)cc(C(C)(C)C)cc1C`, the outcome in test [8], in [2], in [6] and in test [4] was inactive.

On to `CC1=CC(=O)NS(=O)(=O)O1`, for which the result in [8], in [2], in test [6], in [4] and in test [7] was inactive.

As for `Cc1ccccc1C=O`, the result in [8], in test [2], in [6], in test [3], in [4] and in [7] was inactive.

As for `CCC(C(=O)NC(N)=O)c1ccccc1` (stereo not drawn), the outcome in test [8], in test [9], in test [4] and in [7] was inactive.
